The values that follow come from PubChem BioAssay (NCI).

This is part of a sample that, as a whole, favours compounds with a hit. Of some 83,000 tested, about 20% had one in any assay.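 Note: values are percent growth. 100 is the growth of untreated cells, values between 100 and 0 indicate rising inhibition; between -100 and 0 indicates cell death.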 A number with no mark means an inactive call. Active and inactive are the calls of the source. How the source made its calls: active means growth percent below 10; inactive means the rest.

Some test systems named below: HCT-15 colon; HT29 colon; SNB-75 CNS; U251 CNS; PC-3 prostate; SK-MEL-5 melanoma; UACC-62 melanoma; LOX IMVI melanoma; SK-MEL-28 melanoma.
Holding throughout (test): NCI-60 one-dose screen, 48 h (100 = growth as untreated, 0 = no growth, -100 = all killed)
In another experiment the test system is SNB-19 CNS. Particulars: 10 µM unless noted.

As to `COc1cc(C2CC(c3ccc(F)cc3)=Nc3c(N)nc(N)nc3N2)ccc1Oc1nc(Nc2ccc(F)cc2)nc(N(C)C)n1` (stereo not drawn), the growth with HCT-15 colon (10 µM unless noted) was 35.7%; in the experiment with HT29 colon (10 µM unless noted), 22.1%; in the experiment on SNB-75 CNS (10 µM unless noted), 58.3%; with SNB-19 CNS it was 65.1%; in the experiment on U251 CNS (10 µM unless noted) it was 52.9%; in the experiment on PC-3 prostate (10 µM unless noted), 27%. In addition, the growth in the experiment on SK-MEL-5 melanoma (10 µM unless noted) was -94.3% (active); with UACC-62 melanoma (10 µM unless noted), 73.4%; with LOX IMVI melanoma (10 µM unless noted), 38.5%; in the experiment on SK-MEL-28 melanoma (10 µM unless noted), 84.2%.
For `O=C(CSc1nnc(-c2ccc(-c3nc4ccccc4[nH]3)cc2)o1)Nc1ccc(Cl)cc1`, the growth with HCT-15 colon (10 µM unless noted) was 19.3%; with HT29 colon (10 µM unless noted), 26.6%; with SNB-75 CNS (10 µM unless noted) it was 62.4%; with SNB-19 CNS, -37.3% (active); in the experiment with U251 CNS (10 µM unless noted), -75.4% (active); in the experiment on PC-3 prostate (10 µM unless noted), 7.32% (active). Also, the growth in the experiment with SK-MEL-5 melanoma (10 µM unless noted) is 34.1%; in the experiment on UACC-62 melanoma (10 µM unless noted), 23.9%; with LOX IMVI melanoma (10 µM unless noted), -92.4% (active).
For `CN(C)CCOc1ccc(C(=O)C2[C@H](c3ccc(Cl)cc3)[C@@H](c3ccccc3)NC23C(=O)Nc2ccc(Cl)cc23)cc1` (stereo partly drawn), the growth is -91.5% (active) in the experiment on HCT-15 colon (10 µM unless noted); -93.7% (active) in the experiment on HT29 colon (10 µM unless noted); -90.7% (active) in the experiment with SNB-75 CNS (10 µM unless noted); -96.2% (active) in the experiment with SNB-19 CNS; -82.9% (active) with U251 CNS (10 µM unless noted); -89.9% (active) in the experiment on PC-3 prostate (10 µM unless noted). Also, the growth in the experiment on SK-MEL-5 melanoma (10 µM unless noted) is -98.2% (active); with UACC-62 melanoma (10 µM unless noted), -78.3% (active); in the experiment on LOX IMVI melanoma (10 µM unless noted) it was -96.3% (active); in the experiment with SK-MEL-28 melanoma (10 µM unless noted), -93.4% (active).
Turning to `S=C(Nc1ccc(OCc2nc3ccc(Cl)cc3[nH]2)cc1)NC1CCCCC1`, the growth with HCT-15 colon (10 µM unless noted) was -63.4% (active); in the experiment with HT29 colon (10 µM unless noted), -47.2% (active); in the experiment with SNB-75 CNS (10 µM unless noted) it was 10.7%; with SNB-19 CNS, 10%; with U251 CNS (10 µM unless noted), -48.1% (active); in the experiment on PC-3 prostate (10 µM unless noted) it was 17.6%. Also, the growth in the experiment with SK-MEL-5 melanoma (10 µM unless noted) is -96.6% (active); with UACC-62 melanoma (10 µM unless noted) it was -12.7% (active); in the experiment with LOX IMVI melanoma (10 µM unless noted), -100% (active).
In the case of `Cc1ccc(O)cc1Nc1nc(SCCN2CCOCC2)nc2c1cnn2CC(Cl)c1ccc(Br)cc1` (stereo not drawn), the growth with HCT-15 colon (10 µM unless noted) is 0.154% (active); in the experiment on HT29 colon (10 µM unless noted), -30.2% (active); with SNB-75 CNS (10 µM unless noted), 4.06% (active); in the experiment with SNB-19 CNS, 20.6%; with U251 CNS (10 µM unless noted), 15.4%; in the experiment with PC-3 prostate (10 µM unless noted), 17%. The results for the growth in the experiment with SK-MEL-5 melanoma (10 µM unless noted), in the experiment with UACC-62 melanoma (10 µM unless noted) and in the experiment with LOX IMVI melanoma (10 µM unless noted) were -0.938% (active), 15.6% and -88.4% (active), respectively.
In the case of `CN(C)CCCNC(=S)Nc1ccc(/C=C/c2ccc(Cl)cc2)cc1`, the growth was -93.8% (active) in the experiment with HCT-15 colon (10 µM unless noted); -51.4% (active) in the experiment with HT29 colon (10 µM unless noted); 8.9% (active) in the experiment with SNB-75 CNS (10 µM unless noted); -35.2% (active) with SNB-19 CNS; -2.11% (active) with U251 CNS (10 µM unless noted); -35.3% (active) with PC-3 prostate (10 µM unless noted). Also, the growth in the experiment on SK-MEL-5 melanoma (10 µM unless noted) is -98.6% (active); with UACC-62 melanoma (10 µM unless noted) it was -82.3% (active); in the experiment on LOX IMVI melanoma (10 µM unless noted) it was -64.5% (active).
Regarding `COc1ccc(N=Nc2c(N)nn3c(-c4cc5cc(Br)ccc5oc4=O)ccnc23)cc1`, the growth in the experiment with HCT-15 colon (10 µM unless noted) is 29.9%; in the experiment with HT29 colon (10 µM unless noted), 32.9%; in the experiment on SNB-75 CNS (10 µM unless noted), -14.8% (active); with SNB-19 CNS it was 2.33% (active); in the experiment with U251 CNS (10 µM unless noted), -12.3% (active); with PC-3 prostate (10 µM unless noted), 44.9%. For the same compound, the growth is -14.2% (active) in the experiment with SK-MEL-5 melanoma (10 µM unless noted), 30.7% with UACC-62 melanoma (10 µM unless noted) and 26.4% in the experiment with LOX IMVI melanoma (10 µM unless noted).
Consider `COc1ccc(NC(=O)Nc2nc3ccc([N+](=O)[O-])cc3s2)cc1`, for which the growth was 9.87% (active) with HCT-15 colon (10 µM unless noted); 58.1% in the experiment on HT29 colon (10 µM unless noted); 62.3% in the experiment with SNB-75 CNS (10 µM unless noted); 14.6% in the experiment with SNB-19 CNS; 0.863% (active) in the experiment on U251 CNS (10 µM unless noted); 10.5% in the experiment with PC-3 prostate (10 µM unless noted). In addition, the values for the growth in the experiment with SK-MEL-5 melanoma (10 µM unless noted), in the experiment on UACC-62 melanoma (10 µM unless noted) and with LOX IMVI melanoma (10 µM unless noted) were -70.7% (active), 36.2% and 33.8%, respectively.
With `Cc1ccc(C(=O)Nc2ccc(-n3ccnc3)c(C(F)(F)F)c2)cc1C#Cc1cnc2cccnn12`, the growth in the experiment with HCT-15 colon (10 µM unless noted) was 20.7%; in the experiment on HT29 colon (10 µM unless noted), 17.8%; in the experiment with SNB-75 CNS (10 µM unless noted), -2.9% (active); with SNB-19 CNS, 36.4%; in the experiment on U251 CNS (10 µM unless noted), 33.6%; with PC-3 prostate (10 µM unless noted), -16.3% (active). The growth is -55% (active) in the experiment on SK-MEL-5 melanoma (10 µM unless noted), -15.1% (active) in the experiment on UACC-62 melanoma (10 µM unless noted) and 3.66% (active) with LOX IMVI melanoma (10 µM unless noted).
Turning to `O=C(c1ccc(Cl)cc1)C1[C@H](c2ccccc2Cl)[C@@H](c2ccccc2)NC12C(=O)Nc1ccccc12` (stereo partly drawn), the growth with HCT-15 colon (10 µM unless noted) is -25.8% (active); in the experiment with HT29 colon (10 µM unless noted), -71.7% (active); in the experiment with SNB-75 CNS (10 µM unless noted) it was -4.03% (active); in the experiment with SNB-19 CNS, 7.09% (active); with U251 CNS (10 µM unless noted) it was -26.4% (active); in the experiment on PC-3 prostate (10 µM unless noted) it was -3.66% (active). For the same compound, the growth is -97.1% (active) in the experiment on SK-MEL-5 melanoma (10 µM unless noted), -73.3% (active) in the experiment with UACC-62 melanoma (10 µM unless noted) and -97.9% (active) in the experiment on LOX IMVI melanoma (10 µM unless noted).
On to `CC/C(=C(\c1ccc(O)cc1)c1ccc(OCCN(C)C(=O)CCOCCNC(=O)c2ccc3c(c2)CN([C@@H]2CCC(=O)NC2=O)C3=O)cc1)c1ccccc1`, for which the growth was 110% in the experiment with HCT-15 colon (1 µM); 103% in the experiment on HCT-15 colon (10 µM); 95% with HT29 colon (1 µM); 89% in the experiment on HT29 colon (10 µM); 59% with SNB-75 CNS (1 µM); 64.2% with SNB-75 CNS (10 µM). In addition, the growth in the experiment on U251 CNS (1 µM) was 95.3%; in the experiment with U251 CNS (10 µM), 92.6%; in the experiment on PC-3 prostate (1 µM), 54.2%; in the experiment on PC-3 prostate (10 µM), 52.9%; with SK-MEL-5 melanoma (1 µM) it was 95.4%; in the experiment with SK-MEL-5 melanoma (10 µM), 87.9%. The growth with UACC-62 melanoma (1 µM) was 95.9%; in the experiment with UACC-62 melanoma (10 µM), 95%; in the experiment with LOX IMVI melanoma (1 µM) it was 104%; in the experiment on LOX IMVI melanoma (10 µM) it was 94.4%; in the experiment on SK-MEL-28 melanoma (1 µM), 102%; with SK-MEL-28 melanoma (10 µM) it was 102%.
Consider `COc1ccc2[nH]c(=O)cc(-n3ncc(C(=O)/C=C/c4cc(OC)c(OC)c(OC)c4)c3C)c2c1`, for which the growth with HCT-15 colon (10 µM unless noted) was -27.1% (active); in the experiment on HT29 colon (10 µM unless noted), -27.4% (active); in the experiment with SNB-75 CNS (10 µM unless noted), 32.2%; in the experiment on SNB-19 CNS, 19.8%; in the experiment with U251 CNS (10 µM unless noted) it was -67.4% (active); in the experiment with PC-3 prostate (10 µM unless noted), 7.18% (active). Also, the growth is -93.9% (active) in the experiment with SK-MEL-5 melanoma (10 µM unless noted), -69.5% (active) with UACC-62 melanoma (10 µM unless noted) and -85.6% (active) in the experiment with LOX IMVI melanoma (10 µM unless noted).
Regarding `CCc1ccccc1NC(=O)N/C(N)=N/c1nc2ccccc2s1`, the growth in the experiment with HCT-15 colon (10 µM unless noted) was 0.728% (active); with HT29 colon (10 µM unless noted), -25% (active); with SNB-75 CNS (10 µM unless noted) it was 3.91% (active); in the experiment with SNB-19 CNS, 9.49% (active); in the experiment with U251 CNS (10 µM unless noted) it was -18.9% (active); in the experiment on PC-3 prostate (10 µM unless noted) it was 21.8%. For the same compound, the growth in the experiment with SK-MEL-5 melanoma (10 µM unless noted) is -59.1% (active); in the experiment with UACC-62 melanoma (10 µM unless noted) it was 13.8%; in the experiment on LOX IMVI melanoma (10 µM unless noted), -53.7% (active).
